Screening data as filed in PubChem.
PHOSPHO1 inh = PubChem AID 1565 | recombinant PHOSPHO1, absorbance phosphatase assay | hit rate 1.1% among 290,000 | inhibition, % at 13.3 µM | Phosphoethanolamine/phosphocholine phosphatase (Homo sapiens), Q8TCT1; in the data active = inhibition above about 60%
Target sequence (Q8TCT1 whole entry, looked up): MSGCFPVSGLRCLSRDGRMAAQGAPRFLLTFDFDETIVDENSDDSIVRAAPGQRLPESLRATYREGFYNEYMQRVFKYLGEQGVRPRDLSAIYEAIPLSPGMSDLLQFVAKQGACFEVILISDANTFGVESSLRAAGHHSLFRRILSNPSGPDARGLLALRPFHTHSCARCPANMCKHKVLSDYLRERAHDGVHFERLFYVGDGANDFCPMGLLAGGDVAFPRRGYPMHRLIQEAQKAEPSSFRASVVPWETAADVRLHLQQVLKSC
ALR inh = inhibitors of human ALR sulfhydryl oxidase, primary screen, biochemical, H2O2 detection, HRP-luminol luminescence, single point. FAD-linked sulfhydryl oxidase ALR (Homo sapiens), P55789. purified ALR, DTT oxidation. inhibition, % (test concentration not listed). hit rate 3.8% among 290,000;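 active = mean replicate inhibition above about 79%, with every replicate also reaching it, limit read from the data; inconclusive = only one of the two criteria met; inactive = mean below limit and not every replicate reaching it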
APOBEC3A inh = APOBEC3A ssDNA deaminase inhibitors, primary screen, selectivity assay for APOBEC3G inhibitor project, biochemical, FAM/TAMRA oligo cleavage fluorescence. hit rate 0.41% among 330,000. DNA dC->dU-editing enzyme APOBEC-3A (Homo sapiens), P31941. recombinant A3A, FAM/TAMRA ssDNA deamination fluorescence. inhibition, % at 20 µM. AID 493011, 2011;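 active = at least 40% inhibition at 20 µM here, with at most 30% in a related deaminase screen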;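 note: plate controls were A3A with DMSO for no effect and wells lacking A3A enzyme for full effect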
Target sequence (P31941 whole entry, looked up): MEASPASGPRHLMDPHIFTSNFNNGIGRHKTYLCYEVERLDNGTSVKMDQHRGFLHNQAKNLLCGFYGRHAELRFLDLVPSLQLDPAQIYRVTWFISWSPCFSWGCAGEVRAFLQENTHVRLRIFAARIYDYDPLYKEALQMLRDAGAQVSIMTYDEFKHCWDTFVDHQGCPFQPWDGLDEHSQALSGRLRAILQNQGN
rCAG RNA binder = binders of r(CAG) RNA repeats, primary screen, biochemical, fluorescence; inhibition, % at 3 µM; r(CAG) RNA repeat, TO-PRO-1 dye displacement fluorescence; hit rate 1.3% among 370,000; AID 651821, 2012;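 active = inhibition above the plate cutoff, the mean of all test compounds on that plate plus 3 SD, cut at about 35% in these data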;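 note: 0% = DMSO alone and 100% = 100 µM mitoxantrone as full dye displacement; higher means more dye released from RNA so lower well fluorescence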
APOBEC3G inh = APOBEC3G DNA deaminase inhibitors, primary screen, biochemical, fluorescence, single-stranded DNA substrate, uHTS | inhibition, % at 20 µM | AID 493012, 2011 | recombinant A3G, ssDNA deamination FAM/TAMRA fluorescence | DNA dC->dU-editing enzyme APOBEC-3G (Homo sapiens), Q9HC16 | hit rate 0.28% among 330,000;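 active = inhibition of at least 40% at 20 µM, with no more than 30% in the related APOBEC3A deaminase screen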;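 note: plate controls were DMSO wells with A3G for no effect and wells lacking A3G enzyme for full effect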
aDG glyco act = activators of alpha-DG glycosylation, primary screen, uHTS, Pro5-aDG cells, AlphaScreen; alpha-DG glycosylation AlphaScreen (IIH6); 0% Pro5, 100% B10-LARGE cell signal; activation, % at 10 µM; hit rate 0.22% among 360,000; AID 624168, 2012;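 active = activation of at least 8% versus controls, or a plate z-score of at least 8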;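 note: Pro5 are CHO cells carrying HIG-tagged alpha-DG that lacks glycosylation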
rCAG binder conf = small molecules binding CAG repeat RNA – biochemical, fluorescence, confirmation | shares compounds with rCAG RNA binder | r(CAG) RNA repeat, TO-PRO-1 dye displacement fluorescence | inhibition, % at 3 µM | hit rate 70% among 4,300;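 active = inhibition above a per-plate cutoff, the mean inhibition of sample wells plus 3 SD, cut at about 35% in these data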;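 note: loss of TO-PRO-1 fluorescence as compound displaces dye from 1x1 AA loop RNA; 0% = DMSO only wells and 100% = 100 µM mitoxantrone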
DNA CAG counter = displacement of TO-PRO-1 from CAG DNA duplex, counter-screen for rCAG RNA repeat binder project, biochemical, fluorescence, TO-PRO-1 dye, d(CAG) DNA oligo; shares compounds with rCAG RNA binder; d(CAG) DNA oligo TO-PRO-1 dye displacement; inhibition, % at 3 µM; hit rate 94% among 4,300; AID 652068, 2013;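 active = inhibition above its plate's cutoff, the mean test-well inhibition plus 3 SD, cut at about 4.8% in these data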;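 note: 0% = DNA dye mix with DMSO and 100% = 100 µM mitoxantrone; hits displace the dye from DNA and so lower well fluorescence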
* hit, by the source's call. Compounds with a hit are over-represented: about 5.4% of the library has one in this group of screens.

For Cc1noc(NS(=O)(=O)c2ccc(NC(=O)c3ccc(N4C(=O)c5ccccc5C4=O)cc3)cc2)c1C the results were PHOSPHO1 inh 16, ALR inh -1, APOBEC3A inh 0, rCAG RNA binder 74*, APOBEC3G inh -3, aDG glyco act 0, rCAG binder conf 59* and DNA CAG counter 26*.
Screening CC(C)CNc1cc(Cl)c(S(=O)(=O)NCC(C)C)cc1C(=O)O returned PHOSPHO1 inh -13, ALR inh 4, APOBEC3A inh 2, rCAG RNA binder 37*, APOBEC3G inh -5, aDG glyco act 0, rCAG binder conf 19 and DNA CAG counter 1.
`COc1cccc(/C=C2/SC(=O)N(CC(=O)N3CCc4ccccc4C3)C2=O)c1OCC(=O)O` gave PHOSPHO1 inh 14, ALR inh 98*, APOBEC3A inh 1, rCAG RNA binder 37*, APOBEC3G inh 0, aDG glyco act 0, rCAG binder conf 36* and DNA CAG counter 9.7*.
`CCOc1ccc(-n2c(SCC(=O)Nc3ccc(S(=O)(=O)Nc4cc(C)nc(C)n4)cc3)nnc2-c2ccc(C)cc2)cc1` gave rCAG RNA binder 52*, rCAG binder conf 58* and DNA CAG counter 18*.
For O=S(=O)(Nc1nc2ccccc2nc1Nc1ccc2c(c1)OCCO2)c1cccs1 the results were PHOSPHO1 inh -7, ALR inh 24, APOBEC3A inh 2, rCAG RNA binder 91*, APOBEC3G inh 1, aDG glyco act 0, rCAG binder conf 83* and DNA CAG counter 51*.
Screening COC(=O)[C@]12C[C@H](CC(=O)NCCC(C)C)C(=O)N(Cc3ccccc3)C1=C[C@H](C(C)(C)C)O[C@@H]2C returned rCAG RNA binder 0.
Screening COC(=O)[C@]12C[C@H](CC(=O)N3CCCCC3)C(=O)N(Cc3ccc4c(c3)OCO4)C1=C[C@H](C(C)C)O[C@@H]2C1CC1 returned rCAG RNA binder 1.
Screening CCn1nc(NS(=O)(=O)c2ccc([N+](=O)[O-])cc2)c2cc3cccc(C)c3nc21 returned PHOSPHO1 inh 28, ALR inh 44, APOBEC3A inh -4, rCAG RNA binder 85*, APOBEC3G inh -3, aDG glyco act 0, rCAG binder conf 69* and DNA CAG counter 31*.
Screening CCOC(=O)c1c(-c2ccc(C)cc2)csc1NC(=O)C1CC=CCC1C(=O)O (configuration not stated) returned PHOSPHO1 inh 27, ALR inh 13, APOBEC3A inh 9, rCAG RNA binder 2, APOBEC3G inh -1 and aDG glyco act 0.
Screening FC(F)(F)c1cccc(N2CCN(c3nnnn3-c3ccccc3)CC2)c1 returned PHOSPHO1 inh 3, ALR inh 37, APOBEC3A inh 0, rCAG RNA binder -8, APOBEC3G inh 0 and aDG glyco act 0.
For CCOc1cc(/C=C/c2ccc3cccc([N+](=O)[O-])c3n2)ccc1OCC(=O)N(C)C the results were PHOSPHO1 inh -14, ALR inh -17, APOBEC3A inh 2, rCAG RNA binder 6, APOBEC3G inh -9 and aDG glyco act -1.
Screening CSC(=NS(=O)(=O)c1ccccc1)NNC(=O)c1c(-c2c(Cl)cccc2Cl)noc1C returned rCAG RNA binder 35*, aDG glyco act 0, rCAG binder conf 24 and DNA CAG counter 4.
`COc1ccc(/C=C2\Oc3cc(OCC(=O)N4CC(O)C[C@H]4C(=O)O)ccc3C2=O)c(OC)c1OC` (some centres not stated) gave PHOSPHO1 inh -2, ALR inh 9, APOBEC3A inh -4, rCAG RNA binder 26, APOBEC3G inh -9 and aDG glyco act 0.
`COc1ccc(S(=O)(=O)NCc2cccnc2)cc1NC(=O)c1ccccc1C` gave rCAG RNA binder 66*, aDG glyco act 0, rCAG binder conf 59* and DNA CAG counter 34*.
For COc1ccc(OCC(=O)Nc2cccc(C(=O)Nc3ccccc3C(=O)O)c2)cc1 the results were PHOSPHO1 inh 0, ALR inh 48, APOBEC3A inh 0, rCAG RNA binder 51*, APOBEC3G inh -7, aDG glyco act 0, rCAG binder conf 62* and DNA CAG counter 17*.
COc1ccc(C2C(C(=O)Nc3ccc(C)c(C)c3)CCC(=O)N2c2ccc(OC)cc2)cc1 (configuration not stated) was read as rCAG RNA binder 1.
CCOC(=O)C1=C(C)N=c2s/c(=C\c3cccc(OCC(=O)O)c3)c(=O)n2C1c1ccccc1 (configuration not stated) was read as PHOSPHO1 inh 25, ALR inh 7, APOBEC3A inh 1, rCAG RNA binder 76*, APOBEC3G inh -5, aDG glyco act 0, rCAG binder conf 75* and DNA CAG counter 36*.
`O=C(Nc1ccc(S(=O)(=O)Nc2nccs2)cc1)c1nn(-c2ccc(F)cc2)ccc1=O` gave PHOSPHO1 inh 51, ALR inh 0, APOBEC3A inh -22, rCAG RNA binder 46*, APOBEC3G inh 11, aDG glyco act 0, rCAG binder conf 45* and DNA CAG counter 20*.
`O=C(O)c1cccc(-c2ccc(/C=N/Nc3ccc([N+](=O)[O-])cc3)o2)c1` gave PHOSPHO1 inh 13, ALR inh 19, APOBEC3A inh -1, rCAG RNA binder 59*, APOBEC3G inh -7, aDG glyco act 0, rCAG binder conf 49* and DNA CAG counter 15*.
CC1CC(C)CN(C(=O)c2ccc3c(c2)N(Cc2ccccc2)CCS3)C1 (configuration not stated) was read as PHOSPHO1 inh -23, APOBEC3A inh -2, APOBEC3G inh -5 and aDG glyco act 0.
For Cc1ccc2nc(-c3ccc(NC(=O)CSc4nnc(-c5cc(C)[nH]n5)n4N)cc3)sc2c1 the results were rCAG RNA binder 6.
`O=C(COc1ncnc2ccccc12)NCc1ccco1` gave PHOSPHO1 inh -15, ALR inh -3, APOBEC3A inh 2, rCAG RNA binder -5, APOBEC3G inh 2 and aDG glyco act 0.
